Data from PubChem BioAssay.
Calls of active or inactive are those of the source. Unless noted, the rule behind the calls is not given here.

Assays:
[1] = A549 cell viability effects, profiling panel, calcein-AM fluorescence, 48 h, basal (AID 1162); conditions: higher = more signal; note: test concentration not given here
[2] = adipocyte viability effects, profiling panel, cell-based, 3T3-L1 adipocytes, calcein-AM fluorescence, 48 h, basal (AID 1163); conditions: 3T3-L1 adipocytes viability, higher = more signal; note: test concentration not given here
[3] = HepG2 cell viability effects, profiling panel, calcein-AM fluorescence, 48 h, basal (AID 1164); conditions: higher = more signal; note: test concentration not given here
[4] = MM1S cell viability effects, profiling panel, calcein-AM fluorescence, 48 h, basal (AID 1165); conditions: higher = more signal;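 note: viability of MM1S multiple myeloma cells under basal unstimulated conditions; test concentration not given here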
[5] = basal RPMI8226 viability, no added stimulus, profiling panel, cell-based, calcein-AM fluorescence, 48 h, PK04 Diversity Set (AID 1166); conditions: RPMI8226 myeloma viability, higher = more signal;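 note: cells grown under basal conditions without added stimulus; test concentration not given here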
[6] = basal HepG2 mitochondrial membrane potential changes, profiling panel, cell-based, JC-1 fluorescence, 24 h, 100 nL compound (AID 1167); conditions: higher = more signal; note: test concentration not given here
[7] = basal 3T3-L1 adipocyte mitochondrial potential changes, profiling panel, cell-based, JC-1 fluorescence, 3T3-L1 adipocytes, 24 h, 100 nL compound (AID 1168); conditions: JC-1 mitochondrial fluorescence, higher = more signal, called active from +8 up or from −8 down; note: test concentration not given here
[8] = basal RPMI8226 mitochondrial membrane potential changes, profiling panel, cell-based, JC-1 fluorescence, 24 h, 100 nL compound (AID 1169); conditions: RPMI8226 myeloma, JC-1 mitochondrial potential fluorescence, higher = more signal; note: test concentration not given here
[9] = basal MM1S mitochondrial membrane potential changes, profiling panel, cell-based, JC-1 fluorescence, 24 h, 100 nL compound (AID 1170); conditions: higher = more signal; note: test concentration not given here
[10] = A549 lung cancer cell viability effects, profiling panel, resazurin fluorescence, 24 h, PK04 Diversity Set (AID 1171); conditions: higher = more signal, called active from +8 up or from −8 down; note: test concentration not given here
[11] = HepG2 liver cancer cell viability effects, profiling panel, resazurin fluorescence, 24 h, PK04 Diversity Set (AID 1172); conditions: higher = more signal; note: test concentration not given here
[12] = basal S. cerevisiae growth modulation, no modifier, primary screen, OD600, strain BY4716, 24 h, basal condition (AID 1173); conditions: OD600, 24 h, higher = more signal, called active from +8 up or from −8 down
[13] = MM1S myeloma cell viability, profiling panel, resazurin fluorescence, basal, 24 h, PK04 Diversity Set (AID 1174); conditions: higher = more signal, called active from +8 up or from −8 down;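 note: MM1S multiple myeloma cell line; test concentration not given here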
[14] = target: Dihydroorotate dehydrogenase (quinone), mitochondrial (Plasmodium falciparum (isolate 3D7)) (UniProt Q08210); assay: PfDHODH enzyme inhibitors, primary screen, biochemical, C-terminal His tag, absorbance 600 nm (AID 1175); conditions: DCIP absorbance 600 nm, higher = more signal, called active from +8 up or from −8 down;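 note: recombinant parasite enzyme with a five histidine tag at its C terminus; test concentration not given here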
[15] = P. aeruginosa biofilm formation inhibitors, primary screen, strain PAO1, LB-PBS medium, absorbance 600 nm (AID 1176); note: test concentration not given here; conditions: P. aeruginosa PAO1 growth/biofilm, A600, 12 h; higher = more signal
[16] = S. cerevisiae RM11-1a growth modifiers, primary screen, strain RM11-1a, OD600, basal, 24 h (AID 1177); conditions: OD600, 24 h, higher = more signal, called active from +8 up or from −8 down;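 note: cultures grown under basal conditions with no added stressor; test concentration not given here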
[17] = E. coli acrAB mutant growth effects, primary screen, E. coli filamentation inducers, strain DRC39, OD650, 24 h (AID 1178); conditions: higher = more signal, called active from +8 up or from −8 down;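 note: growth measured as culture turbidity by optical density at 650 nm; test concentration not given here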
[18] = E. coli acrAB mutant growth effects, primary screen, E. coli filamentation inducers, strain DRC39, OD650, 48 h (AID 1179);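 note: screen aims at cell division blockers that make cells filament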; conditions: E. coli DRC39 delta-acrAB growth, higher = more signal, called active from +8 up or from −8 down
[19] = RPMI8226 myeloma cell viability, profiling panel, resazurin fluorescence, basal, 24 h, PK04 Diversity Set (AID 1180); conditions: higher = more signal;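 note: RPMI8826 multiple myeloma cell line at 5000 cells per well; test concentration not given here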
[20] = target: E3 ubiquitin-protein ligase XIAP (Homo sapiens) (UniProt P98170); assay: XIAP binders, primary screen, biophysical, small-molecule microarray, fluorescence 635 nm (AID 1181); conditions: small-molecule microarray binding, higher = more signal;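 note: score merges 667 nm emission and signal to noise over triplicate slides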
Chain of E3 ubiquitin-protein ligase XIAP (Homo sapiens) (P98170 whole entry, looked up): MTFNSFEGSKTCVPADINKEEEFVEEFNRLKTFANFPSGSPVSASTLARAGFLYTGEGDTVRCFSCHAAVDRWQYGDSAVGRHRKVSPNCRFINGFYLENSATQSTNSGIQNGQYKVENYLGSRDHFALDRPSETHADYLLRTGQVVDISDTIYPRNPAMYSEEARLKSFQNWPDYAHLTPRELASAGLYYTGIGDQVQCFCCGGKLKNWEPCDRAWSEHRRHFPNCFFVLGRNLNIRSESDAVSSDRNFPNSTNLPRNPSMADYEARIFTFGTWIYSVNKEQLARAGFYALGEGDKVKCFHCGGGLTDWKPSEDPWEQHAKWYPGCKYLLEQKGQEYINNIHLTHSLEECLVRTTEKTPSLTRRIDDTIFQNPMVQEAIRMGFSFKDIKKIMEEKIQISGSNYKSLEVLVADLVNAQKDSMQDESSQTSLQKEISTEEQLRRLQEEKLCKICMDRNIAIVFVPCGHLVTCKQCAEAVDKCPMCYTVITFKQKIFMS

Chain of Dihydroorotate dehydrogenase (quinone), mitochondrial (Plasmodium falciparum (isolate 3D7)) (Q08210 whole entry, looked up): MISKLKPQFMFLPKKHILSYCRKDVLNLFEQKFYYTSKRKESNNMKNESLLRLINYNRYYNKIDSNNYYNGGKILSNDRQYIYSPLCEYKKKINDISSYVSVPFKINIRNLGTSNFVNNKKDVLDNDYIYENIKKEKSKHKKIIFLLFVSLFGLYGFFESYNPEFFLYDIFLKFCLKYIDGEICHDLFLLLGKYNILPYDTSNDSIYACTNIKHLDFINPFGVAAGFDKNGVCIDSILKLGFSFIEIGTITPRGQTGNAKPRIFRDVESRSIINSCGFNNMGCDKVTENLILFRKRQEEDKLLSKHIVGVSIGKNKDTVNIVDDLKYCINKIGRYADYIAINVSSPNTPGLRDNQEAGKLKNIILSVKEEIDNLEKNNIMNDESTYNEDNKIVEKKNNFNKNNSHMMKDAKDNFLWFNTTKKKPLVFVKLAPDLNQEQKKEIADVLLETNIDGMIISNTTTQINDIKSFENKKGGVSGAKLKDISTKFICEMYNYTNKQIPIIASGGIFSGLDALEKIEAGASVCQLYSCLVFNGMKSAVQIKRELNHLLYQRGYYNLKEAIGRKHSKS

Row | SMILES | z-score [1] | z-score [2] | z-score [3] | z-score [4] | z-score [5] | z-score [6] | z-score [7] | z-score [8] | z-score [9] | z-score [10] | z-score [11] | z-score [12] | z-score [13] | composite z-score [14] | z-score [15] | z-score [16] | z-score [17] | z-score [18] | z-score [19] | composite z-score [20]
1 | COC(=O)[C@@]1(Cc2ccccc2)[C@H]2c3cc(C(=O)N4CCCC4)n(Cc4ccccc4)c3C[C@H]2CN1C(=O)c1ccccc1 | -1.39 | 0.988 | -0.0065 | -2.96 | -4.64 | 0.106 | -1.74 (inactive) | -0.737 | -0.777 | -3.12 (inactive) | -2.54 | 0.717 (inactive) | -1.12 (inactive) | -0.237 (inactive) | 0.895 (inactive) | 0.235 (inactive) | -0.78 (inactive) | -0.591 (inactive) | -3.29 | 0.421
2 | CC(C)c1ccc(NN2C(C(O)c3ccccn3)C=CC3C(=O)N(c4ccccc4)C(=O)C32)cc1 (stereo not given) | -0.381 | -0.696 | -0.293 | 0.741 | -0.712 | -0.357 | -1.17 (inactive) | -0.597 | -0.729 | -0.943 (inactive) | -0.981 | -0.147 (inactive) | -1.17 (inactive) | 1.87 (inactive) | 0.0895 (inactive) | 1.92 (inactive) | 0.235 (inactive) | 0.0644 (inactive) | -0.698 | -0.0559
3 | CC(C)CCC[C@@H](C)[C@H]1CC[C@@]2(C)C3=C(CC[C@]12C)[C@@]1(C)CC[C@H](OC(=O)c2ccc(N)cc2)C(C)(C)C1CC3 (stereo not given in full) | 1.22 | 0.187 | 1.06 | -0.169 | 0.814 | 0.703 | 0.335 (inactive) | -0.064 | -0.0494 | -0.16 (inactive) | -0.322 | -0.863 (inactive) | 0.467 (inactive) | -2.03 (inactive) | 0.589 (inactive) | -2.11 (inactive) | 0.965 (inactive) | 1.16 (inactive) | 0.826 | 0.45
4 | CC(C)CCC[C@@H](C)[C@H]1CC[C@@]2(C)C3=C(CC[C@]12C)[C@@]1(C)CC[C@H](OC(=O)C(C)(C)C)C(C)(C)C1CC3 (stereo not given in full) | 2.49 | 1.66 | 1.12 | 0.933 | -0.129 | 1.15 | 0.39 (inactive) | 0.363 | -1.44 | 0.221 (inactive) | 0.411 | -0.743 (inactive) | 0.0609 (inactive) | -2.48 (inactive) | 1.65 (inactive) | -4.69 (inactive) | 1.41 (inactive) | -0.805 (inactive) | 0.662 | 0.0356
5 | COc1ccc(CCNC(=O)[C@@H]2c3ccccc3C(=O)N(Cc3ccccc3)[C@H]2c2ccc(CO)cc2)cc1 | 2.96 | 1.29 | 2.44 | -0.913 | 1.02 | 2.56 | 1.26 (inactive) | -0.192 | -0.502 | 0.577 (inactive) | 0.713 | -0.996 (inactive) | -2.71 (inactive) | -0.489 (inactive) | 0.801 (inactive) | -0.539 (inactive) | 1.62 (inactive) | 1.78 (inactive) | -0.648 | -0.0272
